MARV entry inh = blocks Marburg virus binding or cell entry; Potency, µM (highest dose often 49.2 µM), for the others: at the highest dose activity change, negative = inhibition, hits mostly inhibitors; Marburg virus pseudotype entry/binding inhibition, cell-based; 18,000 compounds, 6.5% hits
Lassa entry = inhibitors of Lassa virus binding or entry into cells; Lassa virus pseudotyped entry inhibition, cell-based qHTS; Potency, µM (series often up to 49.2 µM), inactives show top-dose activity change, negative = inhibition, actives largely listed as inhibitors; 18,000 compounds, 4.1% hits; AID 720533
* marks the source's active call; other numbers are inactive results; ? = inconclusive; nt = no result shown; [ ] = remark or other dose. Sampled rows, rich in hits. Any-hit rate of the full collection: about 8.6%. Calls follow the shape of the full dose curve; tested in HEK293 cells. % is scaled to controls: 0 for no effect and ±100 for the full control effect; potency is read from the fitted curve at half-maximal effect.

SMILES	MARV entry inh	Lassa entry
COc1c2c(cc3c1OCO3)CCN(C)C2	17%[17.8 µM]	-2%[17.8 µM]
O=C1[C@@H]2[C@H]3[C@H](O)[C@H](O)CC(=NOC[C@@H](O)COCc4ccco4)[C@H]3CC[C@H]2C(=O)N1C[C@@H]1CCCO1	4%[8.59 µM]	-14%[8.59 µM]
CC1CCN(CCCC(=O)c2ccc(F)cc2)CC1	-19%	-3%
CCCCCCCc1cc2ccccc2c2c(C=O)c(CCCC)c(C(=O)OC)n12	?	-16%[8.59 µM]
CC[C@]1(O)CC[C@H]2[C@@H]3CCC4=CCCC[C@@H]4[C@H]3CC[C@@]21C	-21%	14µM*
CC[C@@]12C=C(C=Cc3ccccc3)[C@](CC)(C1)[C@H](c1ccccc1)CC2=O	?	-1%[8.59 µM]
C=C1C(=C/C=C2\CCC[C@]3(C)[C@@H]([C@H](C)/C=C/[C@@H](O)C4CC4)CC[C@@H]23)C[C@@H](O)C[C@@H]1O	-25%	14µM*
CC(C)NCC(O)COc1cccc2ccccc12 (centres undefined)	20µM*	?
CO[C@H]1C[C@H](O[C@@H]2/C(C)=C/C[C@@H]3C[C@@H](C[C@]4(CC[C@H](C)[C@@H](C5CCCCC5)O4)O3)OC(=O)[C@@H]3C=C(C)/C(=N/O)[C@H]4OC/C(=C\C=C\[C@@H]2C)[C@]43O)O[C@@H](C)[C@@H]1O	7%	-13%
COC(=O)CC=C[C@@H](C)[C@@H](C=NO[C@H](C)CN1CCCc2nc(C)c(C)cc21)N[S+](=O)([O-])c1ccc(C)cc1	?	14%[8.59 µM]
COC(=O)C(C(C)=O)[C@@H](NC(=O)NCc1ccccc1)c1ccccc1 (some centres undefined)	25%[8.59 µM]	15%[8.59 µM]
CC1O[C@@H](OC2CC(O)[C@@]3(CO)C4C(O)C[C@@]5(C)C(C6=CC(=O)OC6)CC[C@]5(O)C4CC[C@]3(O)C2)C(O)C(O)C1O (some centres undefined)	0.28µM*	0.32µM*
OCCNCCCOc1cccc(Cl)c1Cl	6.3µM*	?
O=C(C=Cc1ccccc1)Nc1cccc(C(=O)NCCCCc2ccccc2)c1	?	9%
O=S1(=O)CCSCCN1Cc1ccc(Cl)cc1	22%	-16%
COc1cc(CNCc2cc3ccc(F)cc3nc2N2CCOCC2)cc(OC)c1OC	-9%	-10%
COC(=O)c1cc(C(=O)OC)n2c(C)cc3ccccc3c12	13%[8.59 µM]	-11%[8.59 µM]
CC1=CC[C@@H](COc2ccccc2)O[C@@]2(C1)C(=O)N(Cc1ccc(Br)cc1)c1cccc(Br)c12	46%[8.59 µM]	10%[8.59 µM]
COC(=O)C1=C(C)N(Cc2ccccc2)C(=NCc2ccc(OC)cc2)NC1c1ccccc1 (centres undefined)	-18%[8.59 µM]	1%[8.59 µM]
CC(CCC(=O)OC[C@H]1O[C@H](C#Cc2ccccc2)C=C[C@H]1Oc1ccc(C)cc1)=NO[C@@H](C)CN1CCCCc2nc(C)c(C)cc21	-16%[8.59 µM]	24%[8.59 µM]
COc1cc([C@@H]2c3cc4c(cc3C(O[C@@H]3O[C@@H]5CO[C@@H](C)O[C@H]5[C@H](O)[C@H]3O)C3COC(=O)[C@@H]32)OCO4)cc(OC)c1OP(=O)(O)O (some centres undefined)	2.8µM*	3.2µM*
OC[C@H]1O[C@@H](n2cnc3c(=S)nc[nH]c32)[C@H](O)[C@@H]1O	7.9µM*	6.3µM*
CNC(=O)Oc1ccc2c(c1)[C@]1(C)CCN(C)[C@@H]1N2C	-14%	-27%
COc1ccc(CNC(=O)/C=C\c2ccc3[nH]cc(CCN(C)C)c3c2)cc1	22µM*	-23%
COc1ccccc1CNc1ncnc2ccc(-c3ccccc3CN(C)C)cc12	20µM*	-6%
SMILES	MARV entry inh	Lassa entry
CCCCCCCCc1[se]c2ccccc2c1I	1%	4%
CO/C=C(/C(=O)OC)c1ccccc1Oc1cc(Oc2ccccc2C#N)ncn1	28µM*	22µM*
CC1=CC[C@@H](COc2ccccc2)O[C@@]2(C1)C(=O)N(Cc1ccccc1C(F)(F)F)c1cccc(Br)c12	-7%[8.59 µM]	18%[8.59 µM]
O[C@H]1[C@H]2c3cc4c(cc3CN3CCC(=C[C@@H]1O)[C@H]23)OCO4	1%	18%
N=C(N)SCCN=C(N)N	7%	-4%
COC1C[C@@H](O[C@@H]2C(C)C(=O)OC(C)C(C)[C@H](OC(C)=O)C(C)C(=O)[C@@]3(CO3)CC(C)C(OC3OC(C)CC(N(C)C)[C@H]3OC(C)=O)C2C)OC(C)[C@@H]1OC(C)=O (some centres undefined)	-1%	4%
CCCC[C@H]1CN2[C@H](c3ccc(Br)cc3)[C@H](C)CC[C@H]2C(=O)O1	2%[8.59 µM]	8%[8.59 µM]
COc1ccc([C@H]2O[C@@H](c3ccc(OC)c(OC)c3)[C@H](C)[C@@H]2C)cc1OC	6%	-5%
C=C1CCC(O)C/C1=C/C=C1\CCC[C@]2(C)[C@@H]([C@H](C)CCCC(C)C)CC[C@@H]12 (some centres undefined)	-17%	-16%
COc1cc2c(cc1OC)[C@@H]1O[C@](CCCCN3C(=O)c4ccccc4C3=O)(C2)Oc2c1c(=O)oc1ccccc21	3%[8.59 µM]	-1%[8.59 µM]
OC[C@H]1O[C@H](C#Cc2ccccc2)C=C[C@@H]1O	2%[8.59 µM]	0%[8.59 µM]
CC(=O)O[C@H]1C[C@H](O[C@H]2[C@@H](O)C[C@H](O[C@H]3[C@@H](O)C[C@H](OC4CC[C@@]5(C)[C@H](CC[C@@H]6[C@@H]5CC[C@]5(C)[C@@H](C7=CC(=O)OC7)CC[C@]65O)C4)O[C@@H]3C)O[C@@H]2C)O[C@H](C)[C@H]1O[C@@H]1O[C@H](CO)[C@@H](O)[C@H](O)[C@H]1O (some centres undefined)	5.6µM*	25µM*
O[C@H]1C[C@H](c2ccccc2)N(Cc2cccs2)C[C@H]1n1cc(-c2ccc(F)cc2)nn1	?	-6%
C[C@@]12C(=O)OC(=O)[C@]1(C)C1CCC2O1	4.5µM*	2.2µM*
O=C1C2CC=CCC2C(=O)N1SC(Cl)(Cl)Cl (centres undefined)	?	10µM*
[O][C@H]1[C@@H](O)[C@@H](CO)O[C@@H](O[C@@H]2[C@@H]3OC[C@H]2O[C@H](O[C@@H]2[C@@H](O)[C@H](C[C@@H]4[C@@H]5OC[C@H]4O[CH][C@@H]5O)O[C@H](CO)[C@@H]2OS(=O)(=O)O)[C@@H]3OS(=O)(=O)O)[C@@H]1O	11µM*	-6%
C=C(CO[C@@H]1C=C[C@@H](c2ccccc2)O[C@@H]1CO)c1ccccc1	-2%[8.59 µM]	-24%[8.59 µM]
CCOC(=O)CN1C(=O)[C@]2(OCCC=C[C@@H]2C)c2ccccc21	1%[8.59 µM]	11%[8.59 µM]
CCN(CC)CCCN=C1NC(c2cccc(F)c2)C(C(=O)OC)=C(C)N1Cc1ccccc1 (centres undefined)	?	-26%[8.59 µM]

Screening data deposited in PubChem BioAssay by National Center for Advancing Translational Sciences (NCATS).
